A collection of fitness landscapes (doi:10.1016/j.celrep.2020.107928)
Whole data set: some 81,000 sequences, median “one-hybrid fitness for binding NBS DNA” near -0.1, cut for the highest 2% near 0.36. This excerpt belongs to a sample that is enriched for the highest values.

B1: Caulobacter ParB omega fusion; a variant is named by its letters at X, in order, B8GW30 (parent)
chain: MESVVVGEPGMSEGRRGLGRGLSALLGEVDAAPAQAPGEQLGGSREAPIEILQRNPDQPRRTFREEDLEDLSNSIREKGVLQPILVRPSPDTAGEYQIVAGERAWRAAQRAGLKTVPIMVRELDDLAVLEIGIIENVQRADLNVLEEALSYKVLMEKFERTQENIAQTIGKSXSHVANXMRLLXLPDEVQSYLVSGELTAXHARAIAAAADPVALAKQIIEGGLSVRETEALARKAPNLSAGKSKGGRPPRVKDTDTQALESDLSSVLGLDVSIDHRGSTGTLTITYATLEQLDDLCNRLTRGI

Variants of: B1
Assay: one-hybrid fitness for binding NBS DNA (the Noc-binding site; scaled: cognate 1, non-cognate 0); higher = stronger binding
Conditions: with NBS DNA site
Outline: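 In E. coli USO, a HIS3 reporter with its site placed 19 bp from the promoter was used to select Caulobacter ParB variants randomised at four specificity codons. Growth lasted 48 hours at 37°C on histidine-free M9 containing 0.1 mM IPTG and 5 mM 3-AT. Fitness was taken as the log change in variant-to-wild-type read ratio from Illumina sequencing of pre- and post-selection plasmids, rescaled between the non-cognate and cognate sites.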

Row | Variant | one-hybrid fitness for binding NBS DNA
1 | VRCG | ≤ 0.2
2 | PIKT | ≤ 0.2
3 | QYWR | 0.414
4 | QYQK | ≤ 0.2
5 | QYQC | ≤ 0.2
6 | QYHR | 0.541
7 | QYWH | ≤ 0.2
8 | QYMD | ≤ 0.2
9 | QYHG | ≤ 0.2
10 | QYMF | ≤ 0.2
11 | QYWS | 0.204
12 | QYHD | ≤ 0.2
13 | QYQR | 0.493
14 | QYMR | 0.482
15 | NPVN | ≤ 0.2
16 | YEWR | ≤ 0.2
17 | QQIF | ≤ 0.2
18 | YGVH | ≤ 0.2
19 | SDSA | ≤ 0.2
20 | TTTF | ≤ 0.2
21 | EAYV | ≤ 0.2
22 | QLSK | ≤ 0.2
23 | GGTS | ≤ 0.2
24 | IDHN | ≤ 0.2

Row | Variant | one-hybrid fitness for binding NBS DNA
25 | HIKY | ≤ 0.2
26 | SKIG | ≤ 0.2
27 | APVA | ≤ 0.2
28 | NMKT | ≤ 0.2
29 | QMVN | ≤ 0.2
30 | DMKT | ≤ 0.2
31 | QMKT | 0.75
32 | QMVT | 0.373
33 | EKHS | ≤ 0.2
34 | VRAW | ≤ 0.2
35 | HGTC | ≤ 0.2
36 | VCQG | ≤ 0.2
37 | HNDV | ≤ 0.2
38 | TFTP | ≤ 0.2
39 | WASL | ≤ 0.2
40 | AFSH | ≤ 0.2
41 | QKGP | ≤ 0.2
42 | QKYR | 0.505
43 | QKHR | 0.661
44 | QKGN | ≤ 0.2
45 | DKRR | ≤ 0.2
46 | QKHY | 0.206
47 | QKGR | 0.616
48 | QKHN | ≤ 0.2

Row | Variant | one-hybrid fitness for binding NBS DNA
49 | QKRR | 0.993
50 | QKYP | ≤ 0.2
51 | NKRR | 0.235
52 | QKER | 0.363
53 | PTNP | ≤ 0.2
54 | HCFY | ≤ 0.2
55 | IFEL | ≤ 0.2
56 | SQFR | ≤ 0.2
57 | SQRR | ≤ 0.2
58 | VILC | ≤ 0.2
59 | QAWG | ≤ 0.2
60 | NLDR | ≤ 0.2
61 | PTAP | ≤ 0.2
62 | DHKN | ≤ 0.2
63 | EVMR | ≤ 0.2
64 | TDVL | ≤ 0.2
65 | SRRL | ≤ 0.2
66 | GLRT | ≤ 0.2
67 | RKNP | ≤ 0.2
68 | RKNC | 0.281
69 | RKYF | ≤ 0.2
70 | RKHQ | ≤ 0.2
71 | RKDR | 0.443
72 | RKHF | ≤ 0.2

Row | Variant | one-hybrid fitness for binding NBS DNA
73 | RKYN | ≤ 0.2
74 | RKNR | 0.639
75 | RKYR | 0.573
76 | RKHR | 0.648
77 | GTKM | ≤ 0.2
78 | DLTE | ≤ 0.2
79 | LAPI | ≤ 0.2
80 | SAAD | ≤ 0.2
81 | NGLS | ≤ 0.2
82 | NRSI | ≤ 0.2
83 | RRTL | ≤ 0.2
84 | LHEN | ≤ 0.2
85 | HLQP | ≤ 0.2
86 | MMSM | ≤ 0.2
87 | LRWK | ≤ 0.2
88 | RKSR | 0.581
89 | RKQQ | ≤ 0.2
90 | RKWP | ≤ 0.2
91 | RKWH | ≤ 0.2
92 | RKGR | 0.606
93 | RKGH | 0.301
94 | RKGP | ≤ 0.2
95 | RKWR | 0.49
96 | RKQR | 0.573

Row | Variant | one-hybrid fitness for binding NBS DNA
97 | RKSH | 0.211
98 | RKSD | ≤ 0.2
99 | RKQM | ≤ 0.2
100 | MTIG | ≤ 0.2
101 | VDYG | ≤ 0.2
102 | AHFR | ≤ 0.2
103 | QHIC | ≤ 0.2
104 | TCFS | ≤ 0.2
105 | VSQV | ≤ 0.2
106 | PITE | ≤ 0.2
107 | GSCV | ≤ 0.2
108 | NCKS | ≤ 0.2
109 | YSQQ | ≤ 0.2
110 | MHKT | ≤ 0.2
111 | PLRH | ≤ 0.2
112 | SRLF | ≤ 0.2
113 | IRKG | ≤ 0.2
114 | HKFT | ≤ 0.2
115 | RKRM | 0.258
116 | RKRR | 0.736
117 | RKRK | 0.222
118 | PTAM | ≤ 0.2
